From PubChem BioAssay
CYP2C19 activ – cytochrome P450 2C19 (human) activation; 96,000 tested, under 10 active; recombinant CYP2C19, luciferin-H EGE luminescence; hits give high values; 0 = fully inhibited enzyme, 1 = untreated enzyme; activation factor at 5 µM;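 active means activation factor of at least 2 at 5 µM in the primary screen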
CYP2C9 inh – inhibitors of human CYP2C9. P11712. CYP2C9 Supersomes, luciferin-H conversion, luminescence. inhibition, % at 5 µM. hit rate 20% among 96,000;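 active means blocking of liver enzyme CYP2C9 beyond about 50% at 5 µM, limit read from the data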
Target sequence (P11712 whole entry, looked up): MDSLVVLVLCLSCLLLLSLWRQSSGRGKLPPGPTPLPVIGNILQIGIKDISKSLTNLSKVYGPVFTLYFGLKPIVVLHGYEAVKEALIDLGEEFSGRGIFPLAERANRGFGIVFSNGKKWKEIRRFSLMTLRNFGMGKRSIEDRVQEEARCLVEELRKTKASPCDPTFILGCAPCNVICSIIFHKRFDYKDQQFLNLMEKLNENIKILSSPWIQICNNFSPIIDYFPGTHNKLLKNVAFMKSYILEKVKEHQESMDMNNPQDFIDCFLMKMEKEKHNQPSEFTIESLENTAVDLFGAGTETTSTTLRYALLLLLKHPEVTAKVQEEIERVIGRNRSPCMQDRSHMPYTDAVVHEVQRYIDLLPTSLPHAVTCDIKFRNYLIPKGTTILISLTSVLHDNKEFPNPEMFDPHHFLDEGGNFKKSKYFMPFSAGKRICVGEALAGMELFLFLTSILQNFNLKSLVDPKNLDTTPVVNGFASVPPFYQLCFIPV
CYP2C19 inhib – inhibitors of human CYP2C19; inhibition, % at 5 µM; hit rate 21% among 96,000; CYP2C19 Supersomes, luciferin-H EGE luminescence, 30 min;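 active means CYP2C19 inhibition above a set limit at 5 µM in the primary screen, cut at about 50% in these data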
CYP2C9 act – CYP2C9 (human) activation; recombinant CYP2C9, luciferin-H conversion, luminescence; hits give high values; factor 1 = untreated enzyme, 0 = blocked; P11712; activation factor at 5 µM; AID 1024; hit rate 1.4% among 96,000;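 active means activation factor of 2 or more for CYP2C9 at a 5 µM dose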
PostGolgi yeast – growth inhibition of a yeast mutant, post-Golgi transport screen; post-Golgi transport phenotypic cell assay; inhibition, % at 10 µM; hit rate 0.9% among 98,000;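 further: yeast cells grown in 1536-well plates; yeast grown about 18 h at 30C before absorbance read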
PostGolgi ctrl – inhibits growth of the yeast control strain | hit rate 5% among 98,000 | inhibition, % at 10 µM | efflux-deficient yeast background strain, growth absorbance A615, 16 h
Each line names hits and unclear results; the compound was inactive in the other large screens. The list is not random: actives were taken first. Their share in the collection is about 32%. Unless noted, no stated cut-off is given here; in the data, active means inhibition above about 30%; inactive means the rest.

Cc1cc(C)n(CC(=O)NCc2cc(-c3nn(C)c(=O)c4ccccc34)ccc2C)n1	CYP2C9 inh 55
COCCCNC(=O)C1CCN(C(=O)Nc2ccc(Cl)cc2)CC1	none
O=[N+]([O-])c1ccc(Sc2cccc3cccnc23)cc1	CYP2C19 inhib 83.6
CCn1c(COc2cccc3ccccc23)nnc1SCC(N)=O	none
CCCCOC(=O)c1[nH]c2c(c1C)C(=O)CC(c1cc(OC)c(OC)c(OC)c1)C2 (stereo not given)	CYP2C9 inh 63.4
c1ccc2c(Cn3nnc4ccccc43)cccc2c1	CYP2C9 act 2.5
NC1=C(c2ccc(F)cc2)C(=O)CS1	none
O=C(COC(=O)c1cccc(S(=O)(=O)N2CCc3ccccc3C2)c1)NCc1ccco1	PostGolgi ctrl 43.5
C#Cc1ccc(C(=O)Nc2cc(C(N)=O)ccc2N2CCOCC2)cc1	none
CC(C)c1ccc(C(=O)N2CCN(CCO)CC2)cc1	none
Cc1ccc(OCc2nnc(SCC(=O)Nc3ccc4c(c3)OCCO4)n2Cc2ccco2)cc1	CYP2C9 inh 69
CC(=O)Nc1ccc(N/C=C/C(=O)c2ccc(C)o2)cc1	none
CC(C)NC(=O)CSCc1ccccc1Cl	CYP2C19 inhib 66
CCOC(=O)CSC1=C(C#N)C(c2ccccc2OCC)C(C(=O)OCC)C(=O)N1 (stereo not given)	CYP2C9 inh 84, CYP2C19 inhib 99
O=C(NCc1ccco1)c1ccc(CS(=O)(=O)c2cccc(C(F)(F)F)c2)o1	none
O=c1[nH]c(CN2CCC(c3nc4ccccc4s3)CC2)nc2sc3c(c12)CCC3	none (no result: PostGolgi yeast, PostGolgi ctrl)
O=C(Cn1nc(-c2ccc(Cl)cc2)c2ccccc2c1=O)Nc1cccnc1	CYP2C9 inh 59
CSc1nc(C)cc(C)c1C#N	none
COc1ccc(OC)c(NC(=O)C(=O)N/N=C/c2ccccc2[N+](=O)[O-])c1	CYP2C9 act 2.2
CCN1C(=O)/C(=C/c2ccc(C)s2)NC1=S	CYP2C9 inh 59
COc1ccccc1/C=C/CN1CCN(c2ccccc2)CC1	CYP2C19 inhib 82
CCCCc1nc(NCC2CCCO2)c(C#N)c2c1COC(C)(C)C2 (stereo not given)	PostGolgi ctrl 95.8 (no result: CYP2C19 activ, CYP2C9 inh, CYP2C19 inhib, CYP2C9 act)
O=C(CCN1C(=O)C2C3C=CC(C3)C2C1=O)Nc1ccc2ncccc2c1 (stereo not given)	none
c1ccc2c(c1)c1ccccc1n1c(-c3ccc4c(c3)OCO4)nnc21	PostGolgi ctrl 43
COc1ccccc1NC(=O)c1sc2ncn(Cc3cccc(C)c3)c(=O)c2c1C	none
C/C(=N/NC(=O)c1ccc(C)s1)c1cccc(NC(=O)COc2ccc(Cl)cc2C)c1	none
COc1ccc(-c2noc(C3CCCN(S(=O)(=O)c4cccc(Cl)c4C)C3)n2)cc1OC (stereo not given)	CYP2C9 inh 84.8, CYP2C19 inhib 91.1, PostGolgi ctrl 49.7
COc1ccccc1C(O)(C(=O)NN(C(=O)c1ccccc1)c1ccccc1C)c1cccs1 (stereo not given)	none
N#Cc1cn(CC(=O)N2CCCC2)c2ccccc12	none
Cc1oc(/N=C/c2ccc3c(c2)OCO3)c(C#N)c1C	none
Cc1ccccc1NC(=O)C(NS(=O)(=O)c1ccc2c(c1)c(=O)n(C)c(=O)n2C)c1ccccc1 (stereo not given)	none
CN(C)S(=O)(=O)N1CCN(CC(=O)Nc2cc(Cl)ccc2Cl)CC1	CYP2C19 inhib 71.5
Cc1ccc(-c2nn3c(-c4ccco4)nnc3c3ccccc23)cc1S(=O)(=O)NCC1CCCO1 (stereo not given)	none
CC1(C)Cc2nc3nc(SCC(=O)NCCc4ccccc4)n(-c4ccccc4)c(=O)c3cc2CO1	none
COCCOC(=O)C1=C(C)N=C2SCCC(=O)N2C1c1ccc(C(=O)OC)cc1 (stereo not given)	CYP2C9 inh 66, CYP2C19 inhib 98
CCNS(=O)(=O)c1ccc2c(c1)n(C)c(=O)n2C	none
CCCCNC(=O)COC(=O)c1ccc(Cl)c(S(=O)(=O)N2CCCC2)c1	CYP2C19 inhib 73.6
CC(=O)C(C)Oc1ccc2c3c(c(=O)oc2c1)CCCC3 (stereo not given)	none
CCOC(=O)Cn1c(CN2CC(C)OC(C)C2)nc2c1c(=O)n(C)c(=O)n2C (stereo not given)	none (no result: CYP2C19 activ, CYP2C9 inh, CYP2C19 inhib, CYP2C9 act)
CC(C)n1cc(/C=C(\C#N)S(=O)(=O)c2ccccc2)c2ccccc21	CYP2C9 inh 70, PostGolgi ctrl 36
CCCCCCn1c(N2CCN(c3ccccc3)CC2)nc2c1c(=O)[nH]c(=O)n2C	none (no result: CYP2C19 activ, CYP2C9 inh, CYP2C19 inhib, CYP2C9 act)
Cc1ccc(C)n1-c1ccc(N2CCOCC2)c(Br)c1	none
CCNC(=O)CSc1nnc(C2CC2)n1-c1ccccc1	none
COc1cc(COCC(O)CN2CCOCC2)cc(OC)c1OC (stereo not given)	none
CCCNC(=O)C(C)n1c2ccccc2c2nc(=O)cc(C)n21 (stereo not given)	PostGolgi ctrl 32.8
CCCCNC(=O)NS(=O)(=O)c1ccc(C(=O)OC(C)C)o1	CYP2C9 inh 69
Fc1ccc(NC(=S)N/N=C/c2ccc(F)c(F)c2)c(F)c1	CYP2C19 inhib 54
Fc1c(F)c(F)c(CSc2nc3ccccc3[nH]2)c(F)c1F	none
COCCn1c(N)c(C(=O)OCc2ccccc2)c2nc3ccccc3nc21	CYP2C9 inh 61.6
Cc1sc2ncnc(NCc3ccco3)c2c1C	CYP2C9 inh 61, CYP2C19 inhib 78
O=C(c1ccccc1)c1cc2ccc(O)cc2oc1=O	CYP2C9 inh 79.7, CYP2C19 inhib 93.4
COc1cc(C2C3=C(CC(C)(C)CC3=O)N(C)C(=O)N2C)cc(OC)c1OC (stereo not given)	none
COc1cc2c(cc1OC)CN(S(C)(=O)=O)CC2	none
CCOC(=O)c1ccc(NC(=O)C(=O)NCC2CCCO2)cc1 (stereo not given)	none
CS(=O)(=O)N(CC(=O)N1CCCCCC1)Cc1ccc(Cl)cc1	CYP2C19 inhib 93
Nc1ccc(-c2n[nH]c(=O)c3ccccc23)cc1N	none
Cc1onc(-c2ccccc2)c1C(=O)N1CCN(C/C=C/c2ccccc2)CC1	none
N/C(Cc1ccc(Cl)cc1Cl)=N\OC(=O)c1cccs1	CYP2C19 inhib 54, PostGolgi ctrl 58
N#Cc1c(C(F)(F)F)cc(-c2ccccc2Cl)[nH]c1=O	CYP2C9 inh 86.2
CCOC(=O)C(C)n1cnc2c(nnn2Cc2ccc(C)cc2)c1=O (stereo not given)	CYP2C19 inhib 53, CYP2C9 act 2.9
